Source: PubChem (several laboratories)
NCOA2 inhibitor: inhibition of GAL4-SRC2 driven luciferase reporter, primary screen, SRC2 inhibitor project, cell-based, luminescence; HEK293 GAL4-SRC2 luciferase reporter; Nuclear receptor coactivator 2 (Homo sapiens), Q15596; 370,000 tested, 0.17% active; AID 651957, 2012; inhibition, % at 9 µM;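 active = inhibition above the mean inhibition of all tested compounds plus 3 SD, set per campaign, cut at about 52% in these data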
Target sequence (Q15596 whole entry, looked up, the tested form may be a part): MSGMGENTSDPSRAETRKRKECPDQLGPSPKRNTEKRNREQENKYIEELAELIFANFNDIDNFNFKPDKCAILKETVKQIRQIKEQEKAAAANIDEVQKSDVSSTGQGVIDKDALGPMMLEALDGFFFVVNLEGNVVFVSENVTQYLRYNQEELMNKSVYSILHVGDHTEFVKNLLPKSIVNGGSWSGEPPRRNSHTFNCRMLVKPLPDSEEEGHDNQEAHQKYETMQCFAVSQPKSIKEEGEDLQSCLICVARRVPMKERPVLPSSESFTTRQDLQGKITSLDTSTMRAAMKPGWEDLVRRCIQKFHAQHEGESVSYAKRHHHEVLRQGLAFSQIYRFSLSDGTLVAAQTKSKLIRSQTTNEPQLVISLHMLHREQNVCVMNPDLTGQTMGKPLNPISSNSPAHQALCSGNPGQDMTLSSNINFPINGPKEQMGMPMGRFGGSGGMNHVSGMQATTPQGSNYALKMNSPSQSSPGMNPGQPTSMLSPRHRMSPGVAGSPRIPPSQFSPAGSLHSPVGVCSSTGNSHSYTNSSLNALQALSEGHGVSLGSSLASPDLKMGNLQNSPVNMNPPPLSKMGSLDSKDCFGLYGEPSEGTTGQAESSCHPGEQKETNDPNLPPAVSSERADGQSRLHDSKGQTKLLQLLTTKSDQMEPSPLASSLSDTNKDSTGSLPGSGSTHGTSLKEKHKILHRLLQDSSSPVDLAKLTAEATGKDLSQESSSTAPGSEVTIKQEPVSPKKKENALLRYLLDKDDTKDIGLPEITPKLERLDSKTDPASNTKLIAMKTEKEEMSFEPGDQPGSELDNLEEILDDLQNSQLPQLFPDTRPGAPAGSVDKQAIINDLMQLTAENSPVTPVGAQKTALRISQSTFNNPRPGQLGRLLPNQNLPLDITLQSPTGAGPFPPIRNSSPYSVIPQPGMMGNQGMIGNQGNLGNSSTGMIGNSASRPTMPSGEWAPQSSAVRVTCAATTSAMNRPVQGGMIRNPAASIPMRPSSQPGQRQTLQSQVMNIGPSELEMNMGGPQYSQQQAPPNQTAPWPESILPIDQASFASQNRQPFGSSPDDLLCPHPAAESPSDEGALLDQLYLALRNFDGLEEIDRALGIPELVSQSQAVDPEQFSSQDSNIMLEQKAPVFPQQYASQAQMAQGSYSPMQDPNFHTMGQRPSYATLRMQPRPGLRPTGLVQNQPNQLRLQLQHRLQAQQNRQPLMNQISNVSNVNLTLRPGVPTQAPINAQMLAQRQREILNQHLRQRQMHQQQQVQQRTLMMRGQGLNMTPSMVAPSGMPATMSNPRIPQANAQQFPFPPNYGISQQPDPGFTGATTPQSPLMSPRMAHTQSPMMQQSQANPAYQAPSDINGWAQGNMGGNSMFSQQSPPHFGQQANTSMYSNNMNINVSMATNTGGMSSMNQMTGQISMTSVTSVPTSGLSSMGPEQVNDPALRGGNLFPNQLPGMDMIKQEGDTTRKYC
SRC1 inh: SRC1 coactivator transcriptional activity inhibitors, primary screen, cell-based, luminescence; Nuclear receptor coactivator 1 (Homo sapiens), Q15788; HEK293 GAL4-SRC1 luciferase reporter; inhibition, % at 3.6 µM; 360,000 tested, 0.12% active;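 active = inhibition above the campaign mean plus 3 SD, with each screening campaign given its own cutoff, cut at about 60% in these data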
NCOA3 inh: SRC3 coactivator transcriptional activity inhibitors, primary screen, cell-based, luminescence; HEK293 GAL4-SRC3 luciferase reporter; Nuclear receptor coactivator 3 (Homo sapiens), Q9Y6Q9; inhibition, % at 3.6 µM; AID 588352, 2011; 360,000 tested, 0.17% active;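 active = inhibition above a per-campaign cutoff, the mean of all compounds plus 3 SD, cut at about 60% in these data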;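 note: higher means less SRC3-driven luciferase light from the GAL4 reporter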
LRH-1 inv ag: LRH-1 (NR5A2) inverse agonists, primary screen, cell-based, luminescence, HEK293T, StAR-luciferase reporter | LRH-1 transfected, 24 h | inhibition, % at 3.6 µM | 360,000 tested, 0.13% active | AID 602396, 2012;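 active = inhibition above the mean inhibition of all tested compounds plus 3 SD, cut at about 73% in these data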
NR2F2 inh: NR2F2 transcriptional activity inhibitors, primary screen, cell-based, luciferase reporter, HEK293T, luminescence; COUP transcription factor 2 (Homo sapiens), P24468; 370,000 tested, 0.7% active; inhibition, % at 8.6 µM; HEK293T NGFI-A luciferase reporter;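 active = inhibition above a per-plate cutoff, mean inhibition of test wells between control levels plus 3 SD, cut at about 38% in these data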;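 note: cells cotransfected with COUP-TFII expression vector driving the NGFI-A reporter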
Gli-Sufu antag: Gli-Sufu pathway antagonists, primary screen, luciferase luminescence, Sufu-KO-LIGHT cells, uHTS | Sufu-KO-LIGHT fibroblasts, Gli luciferase reporter luminescence | inhibition, % at 5 µM | 340,000 tested, 0.74% active | AID 588413, 2011;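 active = inhibition above about 55%, limit read from the data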
Gal4-VP16 ctr: Gal4-VP16 luciferase reporter inhibitors, counter-screen for COUP-TFII antagonist project, cell-based, luminescence, HEK293; shares compounds with NR2F2 inh; inhibition, % at 8.5 µM; 2,500 tested, 25% active; AID 687007, 2013; in the data active = inhibition above about 13%
COUP-TFII conf: NR2F2 transcriptional activity inhibitors, confirmation, cell-based, luciferase reporter, HEK293, triplicate. 2,500 tested, 45% active. shares compounds with NR2F2 inh. HEK293 NGFI-A luciferase reporter, luminescence. inhibition, % at 8.5 µM;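 active = mean inhibition over three repeats above a set limit taken from the earlier primary screen, cut at about 38% in these data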
Large screens that a line does not name were inactive (follow-up assays come after a bar, where shown). Shown are actives, neighbours in structure and some others; about 1.3% of the full set was active somewhere.

CC1(C)CC2CC(C)(CN2S(=O)(=O)c2ccc(C(=O)Nc3cccc(S(=O)(=O)N4CCOCC4)c3)cc2)C1 (stereo not drawn)	NR2F2 inh 68.4 | Gal4-VP16 ctr inactive | COUP-TFII conf 62.8
Cn1c(=O)c2[nH]c(CCCCCCCc3nc4ccccc4[nH]3)nc2n(C)c1=O	NR2F2 inh 54.6 | Gal4-VP16 ctr inactive | COUP-TFII conf inactive
COc1ccc(Cl)cc1C(=O)NCCN(C)C	none
COC(=O)[C@]12CCCCC=C1N(Cc1ccc(OC)cc1)C(=O)[C@@H]2CC(=O)N1CCSCC1	none (no result: SRC1 inh, NCOA3 inh, LRH-1 inv ag, Gli-Sufu antag)
C[C@H](CO)N1C[C@H](C)[C@@H](CN(C)C(=O)Nc2ccc(-c3cccs3)cc2)OCc2cn(nn2)CCCC1=O	none (no result: SRC1 inh, NCOA3 inh, LRH-1 inv ag, Gli-Sufu antag)
COCCNc1nc(NCc2ccccc2OC)c2sccc2n1	none (no result: Gli-Sufu antag)
COc1cccc(C(=O)n2ccc3ccc(-c4ccc5ccn(C(=O)c6cccc(OC)c6)c5c4)cc32)c1	none (no result: SRC1 inh, NCOA3 inh, LRH-1 inv ag, Gli-Sufu antag)
O=C(Nc1ccc(Oc2ccccc2)cc1)c1csc(COCCO)n1	NR2F2 inh 43.4 (no result: Gli-Sufu antag) | Gal4-VP16 ctr inactive | COUP-TFII conf inactive
CC(Nc1ncnc2sccc12)c1ccccc1 (stereo not drawn)	NR2F2 inh 60, Gli-Sufu antag 71 | Gal4-VP16 ctr inactive | COUP-TFII conf 61
CC(=O)N1c2ccc(S(=O)(=O)N3CCC(C(=O)Nc4cccc(C)n4)CC3)cc2CC1C (stereo not drawn)	NR2F2 inh 54 | Gal4-VP16 ctr inactive | COUP-TFII conf 54
CCN(CC)c1ccc(C(=C2C=CC(=[N+](CC)CC)C=C2)c2ccc(N(CC)CC)cc2)cc1	SRC1 inh 67.3, NCOA3 inh 78.7, LRH-1 inv ag 95.8, NR2F2 inh 83.4, Gli-Sufu antag 87.2 | Gal4-VP16 ctr 57.0 | COUP-TFII conf 79.6
Cc1ccc(-n2ncc3c(NCc4cccnc4)ncnc32)c(C)c1	NR2F2 inh 40.8 | Gal4-VP16 ctr inactive | COUP-TFII conf inactive
CC1CCN(C(=O)c2ncn3c2C(=O)N[C@H](C)C3)CC1	none (no result: SRC1 inh, NCOA3 inh, LRH-1 inv ag, Gli-Sufu antag)
COc1ccccc1N1CCN(C(=O)CCC(=O)N2CCN(c3ccc(F)cc3)CC2)CC1	NR2F2 inh 39.8 | Gal4-VP16 ctr inactive | COUP-TFII conf inactive
NC(=O)CSc1nnc(-c2ccc(S(=O)(=O)N3CCCC3)cc2)n1CC1CCCO1 (stereo not drawn)	none
O=C(NC1CCCCC1)c1n[nH]c2c1CCCCC2	NCOA2 inhibitor 57.1, NR2F2 inh 50.0 | Gal4-VP16 ctr inactive | COUP-TFII conf inactive
COc1ccc(NC(=O)Cn2cc(C(C)=O)c3ccccc32)cc1	NR2F2 inh 48.1 | Gal4-VP16 ctr inactive | COUP-TFII conf inactive
CCCC(=O)OC[C@H]1CN(C2CCCC2)S(=O)(=O)c2c(F)cccc2O1	none (no result: SRC1 inh, NCOA3 inh, LRH-1 inv ag, Gli-Sufu antag)
COC(=O)N1CCCCC1c1cc(C(=O)N2CCOCC2)no1 (stereo not drawn)	none (no result: Gli-Sufu antag)
Oc1ccc(-c2n[nH]c(C(F)(F)F)c2-c2ccccc2)c(O)c1	NR2F2 inh 65, Gli-Sufu antag 70 | Gal4-VP16 ctr inactive | COUP-TFII conf 48
O=C(NCc1ccc(F)cc1)c1cc(C2CCCCN2S(=O)(=O)c2ccccc2)on1 (stereo not drawn)	none (no result: Gli-Sufu antag)
O=C(Nc1cccc(S(=O)(=O)N2CCCCCC2)c1)C1CCN(C(=O)c2ccc(Cl)cc2)CC1	NR2F2 inh 42 | Gal4-VP16 ctr inactive | COUP-TFII conf inactive
O=C(NCCCc1ccccc1)C1CCN(c2nc(-c3ccc(Br)cc3)cs2)CC1	NR2F2 inh 37.4 (no result: NCOA2 inhibitor, SRC1 inh, NCOA3 inh, LRH-1 inv ag, Gli-Sufu antag) | Gal4-VP16 ctr inactive | COUP-TFII conf inactive
C#CCN(C[C@@H]1[C@@H](OC(=O)NCc2ccccc2F)[C@@H](OC(=O)NCc2ccccc2F)Cn2c(=O)ccc(=O)n21)S(=O)(=O)c1ccc(C)cc1	NR2F2 inh 63.1 (no result: Gli-Sufu antag) | Gal4-VP16 ctr 23.4 | COUP-TFII conf inactive
COc1ccc(C(=O)Nc2ccc(C)cn2)c(OC)c1	NCOA2 inhibitor 56.4, NR2F2 inh 54.9 | Gal4-VP16 ctr 13.8 | COUP-TFII conf inactive
C=C1C(=O)C23C(O)C1CCC2C12CCCC(C)(COC(C)=O)C1C(O)C3(O)OC2 (stereo not drawn)	SRC1 inh 76.7, NCOA3 inh 74.2, LRH-1 inv ag 76.8, NR2F2 inh 48.3 | Gal4-VP16 ctr 76.8 | COUP-TFII conf 51.9
COC(=O)c1c(C)n(-c2ccc(OC)cc2)c2ccc(O)cc12	NR2F2 inh 39.0 | Gal4-VP16 ctr inactive | COUP-TFII conf inactive
[2H]C(CCOS(N)(=O)=O)c1ccc(C(C)(C)C)cc1 (stereo not drawn)	NR2F2 inh 43 | Gal4-VP16 ctr 22 | COUP-TFII conf inactive
Cc1c(Cl)cccc1NC(=O)N1CCCN(c2nc(-c3ccccc3)ns2)CC1	NR2F2 inh 56.8 | Gal4-VP16 ctr inactive | COUP-TFII conf 50.9
Cc1sc2ncnc(NCc3ccco3)c2c1C	none
COc1cc(N2CCC(O)CC2)ccc1Nc1cc(Nc2ccccc2S(=O)(=O)C(C)C)c2cc[nH]c2n1	none (no result: SRC1 inh, NCOA3 inh, LRH-1 inv ag, Gli-Sufu antag)
CSCCC(NC(=O)c1cccc(C)c1)C(=O)OCN1C(=O)c2ccccc2C1=O (stereo not drawn)	none
COc1ccccc1CNc1nc(NCC2CC2)nc2ccsc12	NR2F2 inh 47 (no result: Gli-Sufu antag) | Gal4-VP16 ctr inactive | COUP-TFII conf inactive
CC(=O)CSc1nc(N)c(C#N)c(-c2cccs2)c1C#N	none
O=C(C1CCCN(S(=O)(=O)c2cccc3nsnc23)C1)N1CCc2ccccc2C1 (stereo not drawn)	NR2F2 inh 40.6 | Gal4-VP16 ctr inactive | COUP-TFII conf inactive
C=CCC12C=C(OC)C(=O)C(C1=O)C(c1ccc(OC)cc1)C2C (stereo not drawn)	none (no result: SRC1 inh, NCOA3 inh, LRH-1 inv ag, Gli-Sufu antag)
O=C(C[C@H]1CC[C@H]2[C@@H](COC[C@@H](O)CN2C(=O)c2cnccn2)O1)NCc1ccc(Oc2ccccc2)cc1	none (no result: SRC1 inh, NCOA3 inh, Gli-Sufu antag)
CC(C)(C)S(=O)N1C[C@H]2CC(=O)C=C2[C@@H]1CCO (stereo partly drawn)	none (no result: SRC1 inh, NCOA3 inh, LRH-1 inv ag, Gli-Sufu antag)
COC(=O)c1ccc(-c2ccc3c(c2)[C@]2(CCC[C@@H](OCc4ccccc4)[C@@H]2NC(=O)CCc2ccccc2)C(=O)N3Cc2ccccc2)cc1	none (no result: SRC1 inh, NCOA3 inh, LRH-1 inv ag, Gli-Sufu antag)
COc1ccccc1N1CCN(C(=O)c2sc3nc(-c4ccc(F)cc4)cn3c2C)CC1	NR2F2 inh 51.9 | Gal4-VP16 ctr inactive | COUP-TFII conf inactive
N#Cc1c(NC(=O)CSc2ncn[nH]2)sc2c1CCCCC2	NCOA2 inhibitor 84, NR2F2 inh 88 | Gal4-VP16 ctr 81 | COUP-TFII conf 79
COc1cc(OC)cc(C(=O)/C=C2\Sc3ccccc3N2C)c1	none
Nc1cc(-c2ccc(Br)cc2)nn1Cc1ccccc1	NR2F2 inh 37 | Gal4-VP16 ctr inactive | COUP-TFII conf inactive
COCCC(=O)N1CCc2ccc(NC(=O)c3ccc(C(F)(F)F)cc3)cc2C1	NR2F2 inh 38 | Gal4-VP16 ctr inactive | COUP-TFII conf inactive
Cc1sc2nc(CSc3ccccc3)nc(NCCN(C)C)c2c1C	none
Nc1cc(-c2cccc(Br)c2)nn1Cc1ccccc1	none
Cc1ccc(-c2nnc(N3CCC(C)CC3)c3ccccc23)cc1	none
